This is a sample that favours compounds with a hit; in the whole collection about 2.8% have one here.
HIF-2a inh: HIF-2a reporter inhibitors, primary screen, luminescence, 786-0 RCC cells; 786-0 RCC cells HIF-2a reporter, luciferase luminescence, overnight; inhibition, % at 18.8 µM; 360,000 compounds, 0.72% hits; AID 624352, 2012;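 active means inhibition of the luminescence signal of 40% or more relative to plate controls, in a single-dose primary screen at 18.75 µM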
Peg3 prom inh: Peg3 promoter-driven luciferase inhibitors, primary screen, cell-based, HeLa, luciferase luminescence | HeLa PEG-Prom luciferase reporter, overnight | inhibition, % at 20 µM | 360,000 compounds, 1.7% hits;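 active means inhibition of at least 50% at 20 µM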
CF NFkB inh: inhibitors of PAF-induced NF-kB signaling, primary screen, cell-based, GFP fluorescence, uHTS. KKLEB NF-kB-GFP reporter, GFP fluorescence overnight. inhibition, % at 5 µM. 360,000 compounds, 0.86% hits;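 active means at least 50% inhibition at 5 µM, scaled per plate between neutral and stimulator controls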;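 further: PAF is a Pseudomonas aeruginosa culture filtrate used as stimulus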
KKLEB tox: cytotoxicity in KKLEB CF airway cells, primary screen, cytotoxicity control for CF NF-kB inhibitor project, cell-based, uHTS, fluorescence assay plates; 360,000 compounds, 0.36% hits; activity change (cytotoxicity), % at 5 µM; KKLEB CF airway cells viability, ATPlite luminescence, overnight; active compounds read low; cells stimulated with P. aeruginosa culture filtrate;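 active means corrected activity change at or below -50% at 5 µM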
Shn3 inh set2: reduction of Shn3 3'UTR firefly luciferase signal, primary screen, Schnurri-3 inhibitor project, cell-based, Clone20 osteoblasts, set 2; Clone20 osteoblast Shn3 3'UTR firefly luciferase, 24 h; inhibition, % at 12.5 µM; 360,000 compounds, 0.52% hits;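 active means mean inhibition of at least 75% with every replicate also reaching 75%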
TRPM1 prom inh: inhibitors of MITF-dependent TRPM1 promoter reporter, primary screen, cell-based, SK-MEL-5, single point, luciferase; SK-MEL-5 TRPM1 promoter luciferase, 24 h; inhibition, % at 12.5 µM; 330,000 compounds, 0.83% hits;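 active means mean inhibition across replicates of 60% or more, whatever share of single replicates reaches that level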
CF NFkB inh conf: inhibitors of PAF-induced NF-kB signaling, retest, confirmation, cell-based, GFP fluorescence, single concentration | shares compounds with CF NFkB inh | KKLEB CF airway cells, overnight | inhibition, % at 5 µM | 1,300 compounds, 64% hits | AID 602472, 2012; in the data active means inhibition above about 40%;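 further: stimulus PAF is a Pseudomonas aeruginosa filtrate and not platelet activating factor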
Numbers stand for hits; n = inactive; x = not tested or not shown.

SMILES	HIF-2a inh	Peg3 prom inh	CF NFkB inh	KKLEB tox	Shn3 inh set2	TRPM1 prom inh	CF NFkB inh conf
CN(c1cccc(Cl)c1)S(=O)(=O)c1cccc(C(=O)Nc2nc3ccccc3[nH]2)c1	n	75.9	80.4	n	n	n	47.0
CC12C=CC(=O)C=C1CCC1C2C(=O)C[C@@]2(C)C1CCC2(O)C(=O)CO (stereo partly drawn)	n	n	n	n	n	n	x
CC1(C)COC(/C=C/c2cccc([N+](=O)[O-])c2)=N1	n	n	51.7	n	n	n	n
OC[C@@H]1CN(CCN2CCOCC2)C[C@H](n2cnc3c(NC4CCCC4)ncnc32)O1	n	n	n	n	n	x	x
COc1ccc(C(=O)Nc2ccc(O)c3c(=O)cc(-c4cccc(Cl)c4)oc23)cc1	n	n	50	n	n	n	n
C[C@@]12CCC=C[C@H]1[C@H](c1ccc3ccccc3c1Br)N(Cc1ccccc1)C2=O	n	n	57.2	n	n	n	40.0
CCC(=O)NC(c1cccs1)c1cc([N+](=O)[O-])c2cccnc2c1OC (stereo not drawn)	n	n	n	n	n	x	x
CCOC(=O)Cc1csc(NC(=O)Nc2cccc(OC)c2)n1	n	n	n	n	n	n	x
Cc1ccccc1NC(=O)c1nc(S(C)(=O)=O)ncc1Cl	n	105	79	n	97	n	55
CCCNc1nc(N)nc(-c2cc(Cl)ccc2OC)n1	n	n	n	n	n	n	x
COC(=O)N1C(=O)[C@@](c2ccccc2)(C2CCCCC2)N1C(=O)OC	n	83.7	66.2	n	n	n	48.7
COc1ccc(N(C)S(=O)(=O)c2cccc(C(=O)Nc3nc4ccccc4[nH]3)c2)cc1	n	n	n	n	n	n	x
COc1ccc(Cl)cc1NC(=S)NC1CCCC1	n	n	n	n	n	n	x
CN(C(=O)CN1CCN(c2cnn(-c3ccccc3)c(=O)c2Cl)CC1)C1CCS(=O)(=O)C1 (stereo not drawn)	n	n	n	n	n	n	x
COc1cc(O)cc2cc3c(c(O)c12)C(=O)CC(C)(O)O3 (stereo not drawn)	n	n	59.5	n	n	x	52.3
O=C(Nc1nnc(C(F)(F)F)s1)c1ccc(Br)s1	n	n	53.9	n	n	n	83.0
CC1(Cc2ccc(Cl)cc2)C(=O)Nc2ccc(-c3cccnc3)cc21 (stereo not drawn)	n	n	79.3	n	n	x	91.1
CCN(c1ccccc1)c1nc(C#N)nc(N(CC)c2ccccc2)n1	n	n	52.3	n	n	n	n
CS(=O)(=O)N(CC(=O)N1CCCCC1)c1cccc(F)c1	n	n	n	n	n	n	x
O=C1CC(=O)OC(c2ccc([N+](=O)[O-])cc2)O1	85.9	102.8	90.2	n	97.5	x	111.3
COc1ccc2c(-c3ccccc3)cc(SCC(=O)NC3CCS(=O)(=O)C3)nc2c1 (stereo not drawn)	n	n	n	n	n	n	x
O=C(O)c1ccccc1C(=O)NC1CCN(c2nccc(C(F)(F)F)n2)CC1	n	n	n	n	n	n	x
COc1ccc(NC(=O)c2nc(S(=O)(=O)Cc3cccc(C)c3)ncc2Cl)c(OC)c1	n	108	93	n	97	n	52
CCOC(=O)C1(C)CCN1C(=O)c1cc(F)ccc1C (stereo not drawn)	n	n	n	n	n	x	x
CS(=O)(=O)c1ncc(Cl)c(C(=O)Nc2ccc(N3CCOCC3)cc2)n1	n	104	92	n	94	92	79
SMILES	HIF-2a inh	Peg3 prom inh	CF NFkB inh	KKLEB tox	Shn3 inh set2	TRPM1 prom inh	CF NFkB inh conf
O=C(CC[C@H]1O[C@@H](n2ccc(=O)[nH]c2=O)[C@H](O)[C@@H]1O)N[C@H](Cc1ccccc1)C(=O)NCC1CCCO1 (stereo partly drawn)	n	n	n	n	n	x	x
COc1ccc(NC(=O)Cn2ncc(Cl)c(Cl)c2=O)cc1S(=O)(=O)N1CCOCC1	n	97	55	n	n	n	n
O=c1[nH]c(C2CCN(S(=O)(=O)c3ccc4c(c3)OCCO4)CC2)nc2c1nnn2Cc1c(F)cccc1Cl	n	56	68	n	n	n	82
O=C(Nc1cc(Oc2ccccc2)cc([N+](=O)[O-])c1)C12CC3CC(C1)CC(n1cnc(Cl)n1)(C3)C2	n	n	n	n	n	n	x
Nc1ncnc2c1ncn2C1OCC(O)C1O (stereo not drawn)	n	n	n	n	n	x	x
COc1ccc(N(CCCN2C(=O)c3cccc4cccc(c34)C2=O)C(=O)c2ccncc2)cc1	n	n	50.1	n	n	n	45.3
COCc1cc(S(=O)c2ccc(Cl)cc2)nc(C)n1 (stereo not drawn)	n	n	87.2	n	n	n	82.8
CCn1c(=O)cc(C(=O)OC)sc1=Nc1ccc(F)c(F)c1	n	64.9	50.5	n	n	n	n
CCOC(=O)Nc1nc(-c2ccccc2)c(C(=O)c2ccccc2)s1	n	n	53.1	n	n	n	77.2
Nc1ccc2c(c1)C(=NO)c1cc([N+](=O)[O-])ccc1-2	n	n	n	n	n	n	x
CN(/N=C/c1ccc(O)cc1O)c1nc(-c2ccccc2)cc(-c2ccccc2)n1	n	n	n	n	n	n	x
Cc1ccc(NC(=O)C2=COCCO2)cc1S(=O)(=O)N1CCOCC1	n	n	n	n	n	n	x
c1ccc(-c2cn(-c3ccccc3)c3[n+]2CCS3)cc1	n	n	n	n	n	n	x
Cc1ccc(-c2cc(C(=O)N(C)Cc3cnn(C)c3C)c3cc(Br)ccc3n2)cc1	n	n	67	n	n	n	58
COc1ccc(-c2nc3ccccc3[nH]2)cc1	n	n	n	n	n	n	x
COCCCn1c(=O)c2ccccc2n(CC(=O)NC2CCCCC2)c1=O	n	n	n	n	n	n	x
Cc1ccc(NNC(=O)Nc2ccc(Cl)cc2)nn1	n	n	n	n	n	n	x
Cc1cc(C)c(C(N)=O)c(Nc2cccc3ccccc23)n1	n	n	50.4	n	n	n	n
O=C(c1cc(Cl)cc(Cl)c1)N1CCC2CC1c1cc(N3CCCCC3)ccc12 (stereo not drawn)	n	n	n	n	n	x	x
COc1ccc(-n2nnnc2S(=O)(=O)Cc2ccc(C(=O)O)cc2)cc1	n	n	89	n	n	n	91
Cc1cc(O)c(C(=O)/C=C/c2ccc(Cl)cc2)c(=O)o1	n	n	n	n	n	n	x
CCN(CC(=O)Nc1c(F)cccc1F)C(=O)/C=C/c1ccc(Br)s1	n	n	n	n	n	n	x

Screening data: PubChem BioAssay, several laboratories
